Source: PubChem BioAssay (NCATS)
Inconclusive results are not listed. The source made the active and inactive calls. The call rests on the fitted dose curve; in most records, active means well fitted inhibition curve with a large enough effect; inconclusive means small, poorly fitted or top-dose-only effect; inactive means no such curve, though single readings can be large or run the other way.

biological target: Cytochrome P450 3A7 (Homo sapiens) (UniProt P24462); assay: Cytochrome P450 family 3 subfamily A member 7 (CYP3A7) small molecule antagonists: luciferase biochemical qHTS assay (AID 1963596); settings: P450-Glo CYP3A7 enzyme luminescence, 1 h; series mostly up to 57.4 µM; activity change, negative = inhibition: at the top concentration; further: nearly all actives have a fitted effect of over 40% in size
Sequence (P24462 whole entry, looked up): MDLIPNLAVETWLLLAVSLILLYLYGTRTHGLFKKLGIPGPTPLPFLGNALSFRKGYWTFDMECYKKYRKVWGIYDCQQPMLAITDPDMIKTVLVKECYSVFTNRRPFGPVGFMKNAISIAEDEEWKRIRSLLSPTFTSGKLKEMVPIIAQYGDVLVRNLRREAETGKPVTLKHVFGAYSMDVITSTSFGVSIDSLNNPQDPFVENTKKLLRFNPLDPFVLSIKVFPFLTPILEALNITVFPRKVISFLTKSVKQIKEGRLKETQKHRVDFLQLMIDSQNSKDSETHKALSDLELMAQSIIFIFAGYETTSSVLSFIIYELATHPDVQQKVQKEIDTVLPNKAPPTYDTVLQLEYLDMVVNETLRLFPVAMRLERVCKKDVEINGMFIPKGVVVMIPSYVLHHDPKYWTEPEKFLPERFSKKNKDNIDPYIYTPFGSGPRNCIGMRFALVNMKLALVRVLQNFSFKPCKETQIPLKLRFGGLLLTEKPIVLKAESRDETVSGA
From the text: National Center for Advancing Translational Sciences [NCATS] Assay Overview: Cytochrome P450 (CYP) enzymes are membrane-bound hemeproteins that play a key role in metabolism of drugs and xenobiotics. The CYP3A subfamily is the most abundant, representing 30% of the total adult hepatic CYP content, whereas CYP3A7 is found predominantly in human fetal liver and accounts up to 50% of the total fetal hepatic CYP content. Testing the effect of chemicals on CYP isozymes is useful to minimize the adverse drug reactions and toxicities in the drug development process. Chemicals were tested for their effect on CYP enzyme activities by using P450-Glo (TM) screening systems (Promega Corporation, Madison, WI). These systems provide a luminescent method containing proluciferin substrates and are converted to luciferin products by CYP isozymes. The luciferin products formed are detected with a luciferin detection reagent, and the amount of light produced is proportional to CYP activity. P450-Glo (TM) CYP3A7 screening system (Catalog. No. V8812) was used to detect the compounds that interfere with CYP3A7 activity. The positive control compound used for CYP3A7 assay is ketoconazole (Sigma-Aldrich, St. Louis, MO).
Assay Protocol Summary: Two ul of enzyme-substrate mix was dispensed into medium binding white/solid 1536-well plates (Greiner Bio-One North America Inc., Monroe, NC) using a Flying Reagent Dispenser (FRD, Aurora Discovery, San Diego, CA). Compounds dissolved in DMSO, and positive control (ketoconazole) were transferred to the assay plates at 23 nl using a Pintool station (Wako, San Diego, CA). The assay plates were incubated at room temperature for 10 min. Then 2 ul of NADPH regeneration solution was added to each well of the assay plates using an FRD and incubated at room temperature for 1 h. The reaction was stopped by adding 4 ul of detection reagent using an FRD and after 20 min incubation at room temperature the luminescence signal was measured using a ViewLux plate reader (Perkin Elmer, Shelton, CT). Data were expressed as relative luminescence units.
On the % scale 0 is the no-effect control and ±100 the full control effect.

SMILES | activity change, negative = inhibition | Potency
COC(=O)c1ccc2c(c1)nc(NC(=O)c1ccccc1)n2CCCc1ccccc1 | 14.1% (inactive) | –
Cc1cccc(Oc2cnc(=O)[nH]c2)c1 | 0% (inactive) | –
CN1CC(=O)N/C1=N/C(=O)Nc1cccc(Cl)c1 | 5.23% (inactive) | –
CCOC(=O)C1=C(O)c2ccccc2S(=O)(=O)N1C | -6.4% (inactive) | –
COC(=O)CCc1ccc(OCC(O)CNC(C)C)cc1 (stereo not given) | -9.48% (inactive) | –
CC(=O)O[C@@H]1C(=O)O[C@@H]2[C@H]1OC(=O)[C@@H]2OC(C)=O | 7.09% (inactive) | –
COc1cccc(C(=O)NC(c2ccc(Cl)cc2)c2cc(Cl)c3cccnc3c2O)c1 (stereo not given) | -6.07% (inactive) | –
O=C(O)CCCC[P+](c1ccccc1)(c1ccccc1)c1ccccc1 | -8.43% (inactive) | –
O=C(NCc1ccccn1)Nc1nnc(-c2ccco2)o1 | -4.42% (inactive) | –
C[N+](C)(C)CCCCCCCCCC[N+](C)(C)C | – | inactive
O=c1cc(N2CCN(c3cccc(C(F)(F)F)c3)CC2)[nH]c(=O)n1C1CCCCC1 | -21.3% (inactive) | –
Nc1c2c(nc3ccccc13)CCCC2 | -17.2% (inactive) | –
N#Cc1ccc(C(=O)N2CCC3(CC2)N=C(N)c2c(F)ccc(F)c2N3)cn1 | -23.2% (inactive) | –
Nc1nc(-n2cc(C(=O)O)c(=O)c3cc(F)c(N4CC(O)C4)c(Cl)c32)c(F)cc1F | -7.53% (inactive) | –
Nc1ccc(S(=O)(=O)Nc2ncccn2)cc1 | -2.99% (inactive) | –
O=c1[nH]cnc2c1ncn2[C@@H]1O[C@H](CO)[C@@H](O)[C@H]1O | -17.3% (inactive) | –
CCN[C@@H]1C[C@H](N)[C@@H](OC2OC(CN)=CCC2N)[C@H](O)[C@H]1O[C@H]1OC[C@](C)(O)[C@H](NC)[C@H]1O (stereo not given in full) | 12% [at 0.91 µM] (inactive) | –
CCc1nc(-c2cccc(C)c2)c(-c2ccnc(NC(=O)c3ccccc3)c2)s1 | -14.2% (inactive) | –
O=C1CC[C@H](C(=O)N2CCCCC2)N1 | 11% (inactive) | –
Fc1ccc(C(c2ccc(F)cc2)N2CCNCC2)cc1 | -16% (inactive) | –

SMILES | activity change, negative = inhibition | Potency
O=C(O)CC1CCC(c2ccc(-c3ccc(Nc4ccc(C(F)(F)F)nc4)cn3)cc2)CC1 (stereo not given) | 0% (inactive) | –
CC(=O)Nc1cccc(O)c1 | -9.64% (inactive) | –
Cn1c([N+](=O)[O-])cnc1COC(N)=O | -9% (inactive) | –
CN(C)c1ccc(C(=C2C=CC(=[N+](C)C)C=C2)c2c(O)c(S(=O)(=O)[O-])cc3cc(S(=O)(=O)O)ccc23)cc1 | 1.8% (inactive) | –
C[C@H]1C[C@H](O)c2ccsc2S1(=O)=O | 1.47% (inactive) | –
COc1cc(OC)cc(OC)c1 | 1.4% (inactive) | –
CC1(C)OC(=O)NC1=O | -3.87% (inactive) | –
OCC(O)CN1CCN(c2ccccc2)CC1 (stereo not given) | 0.962% (inactive) | –
C/C=C/C(=O)N(CC)c1ccccc1C | -23% (inactive) | –
Fc1ccc(-c2nc(-c3c(F)cccc3F)[nH]c2-c2ccncc2)cc1 | 0% (inactive) | –
C[C@]12CCC(=O)C=C1CC[C@@H]1[C@@H]2[C@@H](O)C[C@@]2(C)[C@H]1CC[C@]2(O)C(=O)CO | 4.14% (inactive) | –
N[C@H]1CN(c2c(F)cc3c(=O)c(C(=O)O)cn(C4C[C@@H]4F)c3c2Cl)CC12CC2 (stereo not given in full) | -3.01% (inactive) | –
OC[C@H]1O[C@@H]2O[C@H]3[C@H](O)[C@@H](O)[C@@H](O[C@H]4[C@H](O)[C@@H](O)[C@@H](O[C@H]5[C@H](O)[C@@H](O)[C@@H](O[C@H]6[C@H](O)[C@@H](O)[C@@H](O[C@H]7[C@H](O)[C@@H](O)[C@@H](O[C@H]1[C@H](O)[C@@H]2O)O[C@@H]7CO)O[C@@H]6CO)O[C@@H]5CO)O[C@@H]4CO)O[C@@H]3CO | 0.893% (inactive) | –
CNS(=O)(=O)Cc1ccc2[nH]cc(CCN(C)C)c2c1 | -2.49% (inactive) | –
O=C(O)c1cc(=O)c2c(OCC(O)COc3cccc4oc(C(=O)O)cc(=O)c34)cccc2o1 | -0.559% (inactive) | –
Cn1c2ccc(NC(=O)c3ccccc3)cc2c(=O)n2nc(C(=O)O)cc12 | -15.1% (inactive) | –
CNCCc1ccccn1 | -1.85% (inactive) | –
CCOC(=O)C(=O)CCCCCCl | -12.3% (inactive) | –
O=C(Nc1nc2ccccc2n1CCc1ccccc1)c1ccccc1 | 10.4% (inactive) | –
